Experimental data as given in PubChem BioAssay (NCATS).
Several values for one entry are separate records, joined by “and”; a condition that tells them apart may be missing. Equal values may be shown once. Results filed as inconclusive are left out. Activity calls are given as the source filed them. Unless noted, the call rests on the fitted dose curve.

Legend:
[1] = target: Peroxisome proliferator-activated receptor gamma (Homo sapiens) (UniProt P37231); assay: qHTS assay for small molecule agonists of peroxisome proliferator-activated receptor gamma signaling (AID 588536; active means well fitted curve in the direction sought with a large enough effect in the signal ratio, with a control signal flat, not every such curve was filed as active; the % refers to the signal ratio;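 further: 0% = DMSO basal wells and 100% = rosiglitazone at 2 µM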)
Summary of the method: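 PPAR-gamma-UAS-bla HEK293 cells in medium with 1% charcoal/dextran-treated FBS were exposed to compounds for 16 h at 37 C. Beta-lactamase activity was read with CCF4 substrate (405 nm excitation, 460/530 nm emission).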

[2] = target: Peroxisome proliferator-activated receptor gamma (Homo sapiens) (UniProt P37231); assay: qHTS assay for small molecule antagonists of peroxisome proliferator-activated receptor gamma signaling (AID 588537; active means well fitted inhibition curve with a large enough effect in the signal ratio, with a control signal flat, not every such curve was filed as active; the % refers to the signal ratio;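 further: reporter cells co-stimulated with 50 nM rosiglitazone agonist during compound treatment; % of control where 0% means no effect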)
Summary of the method: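 Step one: plate 3000 HEK293 UAS-bla cells per well in medium with 1% stripped serum and hold 6-6.5 h at 37 C. Step two: add compound and 50 nM agonist for 16 h. Step three: CCF4 loading, fluorescence read.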

[3] = target: Vitamin D3 receptor (Homo sapiens) (UniProt P11473); assay: qHTS assay for small molecule antagonists of vitamin D receptor signaling (AID 588541);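 further: receptor activated by calcitriol during compound treatment; series mostly up to about 77 µM; on the % scale 0 is the no-effect control and ±100 the full control effect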
Summary of the method: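 VDR-UAS-bla HEK293T cells in 2% charcoal-stripped FBS were stimulated with 1-alpha,25-dihydroxyvitamin D3 (3 nM final) plus compound for 16 h at 37 C. The beta-lactamase CCF4 readout was normalized to 50 nM agonist and DMSO, and Hill fits gave IC50.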

[4] = target: Vitamin D3 receptor (Homo sapiens) (UniProt P11473); assay: qHTS assay for small molecule agonists of vitamin D receptor signaling (AID 588543);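 further: 0% = DMSO basal and 100% = reference agonist control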
Summary of the method: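 Reporter cells (HEK293T, VDR-UAS-bla) were seeded in medium with 2% charcoal-stripped serum and incubated 5 h, then compounds in concentration series were added for 16 h at 37 °C. Stimulation was scaled between DMSO basal and 50 nM 1α,25-dihydroxyvitamin D3.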

[5] = qHTS assay for small molecule agonists of retinoid X receptor alpha signaling (AID 588544); conditions: HEK293T RXRa-UAS-bla, beta-lactamase reporter, 18 h; 530 nm emission;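 on activation: 0% = DMSO basal wells and 100% = reference agonist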
[6] = target: Retinoic acid receptor RXR-alpha (Homo sapiens) (UniProt P19793); assay: as above
[7] = target: Thyroid hormone receptor beta (Homo sapiens) (UniProt P10828); assay: qHTS assay for small molecule agonists of thyroid hormone receptor beta signaling (AID 588545)
Summary of the method: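 Cells (2500/well) were seeded, incubated 4 hrs at 37 C, dosed with a compound series, incubated 18 hrs, loaded with CCF4 dye for 2 hrs at RT, then read for fluorescence. Data were scaled between DMSO (0%) and 10 nM T3 (100%).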

[8] = qHTS assay for small molecule antagonists of retinoid X receptor alpha signaling (AID 588546); conditions: HEK293T RXRa-UAS-bla, beta-lactamase ratio, antagonist mode; measured here: W530 green channel, cytotoxicity proxy;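 further: cells stimulated with 9-cis-retinoic acid as agonist; on the % scale 0 is the no-effect control and ±100 the full control effect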
Summary of the method: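 Beta-lactamase reporter inhibition, read as CCF4 fluorescence ratio (ex 405, em 460/530 nm) after 2 h at RT. HEK293T UAS-bla cells, 2500/well, were stimulated with 9-cis-RA at 500 or 100 nM final alongside test compound for 18 h at 37 C.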

[9] = target: Thyroid hormone receptor beta (Homo sapiens) (UniProt P10828); assay: qHTS assay for small molecule antagonists of thyroid hormone receptor beta signaling (AID 588547; active means well fitted inhibition curve with a large enough effect in the signal ratio, with a control signal flat, not every such curve was filed as active; the % refers to the signal ratio;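 further: cells stimulated with 0.4 nM T3 agonist during compound exposure; series mostly up to about 77 µM; on the % scale 0 is the no-effect control and ±100 the full control effect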); conditions: TR-UAS-bla HEK293, beta-lactamase ratio, antagonist mode, 18 h
Summary of the method: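 TR-UAS-bla GripTite HEK293 cells in 2% charcoal/dextran FBS medium; compounds 0.59 nM to 92 uM with T3 at 0.4nM final, 18 h at 37 C. Beta-lactamase read by CCF4 fluorescence (460/530 nm); Hill fits gave IC50 and efficacy.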

[10] = target: Voltage-gated inwardly rectifying potassium channel KCNH2 (Homo sapiens) (UniProt Q12809); assay: qHTS Assay for Small Molecule Inhibitors of the Human hERG Channel Activity (AID 588834; active means well fitted curve in the direction sought with a large enough effect; an effect the other way counts as inactive or inconclusive;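 further: top concentration of the series differs between compounds; on the % scale 0 is the no-effect control and ±100 the full control effect; lower thallium flux fluorescence means stronger hERG block; nearly all actives have a fitted effect of over 50% in size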)
Summary of the method: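 hERG-BacMam U2OS, 2000 cells/well; 0.7X FluxOR loading 1 hr RT dark; cpd ~10 min 37 °C; stim buffer; FDSS fluorescence 2 min @ 1 s; AC50 Hill fit.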

[11] = qHTS assay for small molecule agonists of the antioxidant response element (ARE) signaling pathway (AID 651741; active means well fitted activation curve with a large enough effect in the signal ratio; the % refers to the signal ratio; further: % of control where 0% means no effect)
Summary of the method: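 HepG2 ARE-bla cells plated at 2,000 cells/well and incubated 5 h at 37 C/5% CO2 received 23 nL compound in DMSO. After 16 h at 37 C, LiveBLAzer B/G FRET substrate was applied for 2 h at room temperature and fluorescence read.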

[12] = qHTS assay for small molecule activators of the nuclear factor-kappa B (NF-kB) signaling pathway (AID 651749; active means well fitted activation curve with a large enough effect in the signal ratio; the % refers to the signal ratio; further: series mostly up to about 77 µM; % of control where 0% means no effect); conditions: NF-kB-bla ME-180 cells, beta-lactamase FRET ratio, 16 h; activation: stronger effect = higher value
Summary of the method: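 Incubation lasted 16 hr at 37C in 5% CO2 after 23 nL compound addition to ME-180 NF-kB-bla cells. Activation appears as beta-lactamase-mediated FRET loss.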

[13] = qHTS assay for small molecule disruptors of the mitochondrial membrane potential - 1 hr assay (AID 651754); further: on the % scale 0 is the no-effect control and ±100 the full control effect; nearly all actives have a fitted effect of over 35% in size
Summary of the method: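 HepG2 cells, attached overnight at 37C, were exposed to compound or DMSO vehicle for 1 hr at 37C, 5% CO2, then stained with Mito-MPS dye for 30 min. Red aggregate versus green monomer fluorescence reports membrane potential.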

[14] = qHTS assay for small molecule disruptors of the mitochondrial membrane potential - 5 hr assay (AID 651755); further: on the % scale 0 is the no-effect control and ±100 the full control effect; nearly all actives have a fitted effect of over 40% in size
Summary of the method: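 HepG2 cells (2,000/well), attached overnight, exposed to compound 5 hr at 37C, then Mito-MPS dye 30 min. Fluorescence read for monomers (490/535 nm) and aggregates (540/590 nm).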

[15] = target: Tumor necrosis factor (Homo sapiens) (UniProt P01375); assay: qHTS assay to identify small molecules that stimulate Tumor Necrosis Factor-alpha (TNF-alpha) secretion (AID 651757; active means well fitted curve in the direction sought with a large enough effect in the signal ratio; the % refers to the signal ratio; further: 0% is about no effect)
Summary of the method: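 THP-1 cells were exposed to compounds for 17 hrs at 37 C, after which secreted TNF-alpha was measured by homogeneous HTRF (TR-FRET) using cryptate- and XL665-labeled anti-TNF-alpha antibodies, read after 3 hr at room temperature.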

[16] = qHTS assay for environmental chemicals that activate the Aryl hydrocarbon Receptor (AhR) signaling pathway (AID 651777; active means well fitted curve in the direction sought with a large enough effect; an effect the other way counts as inactive or inconclusive; further: % of control where 0% means no effect; nearly all actives have a fitted effect of over 15% in size); conditions: 1A2-DRE human hepatoma cells, luciferase, 24 h; activation: stronger effect = higher value
Summary of the method: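 Stable CYP1A2 promoter/DRE-luciferase human hepatoma line treated 24 hr; One-Glo luminescence, 30 min RT.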

[17] = target: Peroxisome proliferator-activated receptor alpha (Homo sapiens) (UniProt Q07869); assay: qHTS assay for small molecule agonists of the peroxisome proliferator-activated receptor alpha (PPARalpha) signaling pathway (AID 651778; active means well fitted curve in the direction sought with a large enough effect; an effect the other way counts as inactive or inconclusive; further: % of control where 0% means no effect); conditions: PathHunter PPARalpha complementation, chemiluminescence, 6 h; stronger effect = higher value
Summary of the method: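 Enzyme-fragment complementation assay in which ligand-bound PPARalpha translocates and forms an active enzyme that generates chemiluminescence. Cells were plated overnight, exposed to compound for 6 hr at 37 C, and then given detection reagent for 60 min at room temperature.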

[18] = target: Nuclear receptor ROR-gamma (Homo sapiens) (UniProt P51449); assay: qHTS assay for small molecule antagonists of the retinoid-related orphan receptor gamma (ROR-gamma) signaling pathway (AID 651802; active means well fitted curve in the direction sought with a large enough effect; an effect the other way counts as inactive or inconclusive; further: series mostly up to about 92 µM; on the % scale 0 is the no-effect control and ±100 the full control effect; nearly all actives have a fitted effect of over 60% in size)
Summary of the method: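 CHO cells carrying TET-inducible ROR-gamma and an ROR response element–luciferase reporter were exposed to compound, then induced with doxycycline. After 16hr at 37C, luminescence was read; lower signal indicates antagonism.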

[19] = qHTS assay for small molecule agonists of the antioxidant response element (ARE) signaling pathway measured by Nrf2-dependant transcriptional activity (AID 720636; active means well fitted curve in the direction sought with a large enough effect in the repeat runs; an effect the other way counts as inactive or inconclusive;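 further: HepG2 cells with an ARE-driven luciferase reporter; % of control where 0% means no effect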)
Summary of the method: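 Reporter gene assay, HepG2 ARE-luc: 16 hr compound, 37 C, 5% CO2; read-out luciferase luminescence.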

[20] = qHTS assay for small molecule antagonists of the retinoid-related orphan receptor gamma (ROR-gamma) signaling pathway - cell viability counter screen (AID 720652; active means well fitted curve in the direction sought with a large enough effect in the repeat runs; an effect the other way counts as inactive or inconclusive;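 further: series mostly up to about 92 µM; compound exposure lasted 16 hr before ATP read; on the % scale 0 is the no-effect control and ±100 the full control effect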)
Summary of the method: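 Counter screen in CHO cells carrying TET-inducible ROR-gamma and an ROR response element-luciferase reporter; cells plated 5 hr, compound pinned, doxycycline added, then 16 hr at 37 C. Viability read as intracellular ATP by CellTiter-Glo luminescence.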

[21] = qHTS assay for small molecule agonists of the antioxidant response element (ARE) signaling pathway measured by Nrf2-dependant transcriptional activity - cell viability counter screen (AID 720653; active means well fitted curve in the direction sought with a large enough effect in the repeat runs; an effect the other way counts as inactive or inconclusive; further: on the % scale 0 is the no-effect control and ±100 the full control effect); conditions: ARE-bla HepG2 viability, CellTiter-Glo ATP luminescence, 16 h; stronger effect = lower value
Summary of the method: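 ARE-bla HepG2 cells treated with compounds for 16 h at 37C; this counter screen measures viability as intracellular ATP by CellTiter-Glo luminescence after 30 min at room temperature.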

[22] = qHTS assay for cell viability of HEK293 cells (AID 743288; active means well fitted curve in the direction sought with a large enough effect; an effect the other way counts as inactive or inconclusive; further: on the % scale 0 is the no-effect control and ±100 the full control effect; nearly all actives have a fitted effect of over 50% in size); conditions: ATP luminescence (CellTiter-Glo), 18 h; max response: stronger effect = lower value
Summary of the method: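 HEK293 parental, 2,000 cells/well; ≥5 h pre-incubation 37 C; pintool compound addition; 18 h, 37 C; CellTiter-Glo 30 min RT; luminescence read.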

[23] = qHTS assay for cell viability of the p53RE-bla HCT-116 cell line (AID 743292; active means well fitted curve in the direction sought with a large enough effect; an effect the other way counts as inactive or inconclusive; further: on the % scale 0 is the no-effect control and ±100 the full control effect; nearly all actives have a fitted effect of over 55% in size)
Summary of the method: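 Readout: CellTiter-Glo luminescence after 30 min RT. Treatment: compounds in DMSO, 16 h, 37 C. Cells: CellSensor p53RE-bla HCT-116, 4,000/well, preincubated 5 h.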

Chain of Thyroid hormone receptor beta (Homo sapiens) (P10828 whole entry, looked up): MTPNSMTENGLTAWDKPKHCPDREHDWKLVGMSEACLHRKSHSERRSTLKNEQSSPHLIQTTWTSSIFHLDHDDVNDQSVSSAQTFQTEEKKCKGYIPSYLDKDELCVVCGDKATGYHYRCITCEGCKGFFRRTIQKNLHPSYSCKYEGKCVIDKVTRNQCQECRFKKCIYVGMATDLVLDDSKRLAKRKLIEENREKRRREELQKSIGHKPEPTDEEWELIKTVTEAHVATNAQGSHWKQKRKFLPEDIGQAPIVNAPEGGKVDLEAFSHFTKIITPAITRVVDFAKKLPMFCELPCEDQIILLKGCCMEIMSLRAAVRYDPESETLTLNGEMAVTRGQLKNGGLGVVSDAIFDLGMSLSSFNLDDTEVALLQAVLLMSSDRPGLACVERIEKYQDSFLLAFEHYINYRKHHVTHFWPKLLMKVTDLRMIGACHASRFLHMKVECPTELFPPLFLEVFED
Chain of Peroxisome proliferator-activated receptor gamma (Homo sapiens) (P37231 whole entry, looked up): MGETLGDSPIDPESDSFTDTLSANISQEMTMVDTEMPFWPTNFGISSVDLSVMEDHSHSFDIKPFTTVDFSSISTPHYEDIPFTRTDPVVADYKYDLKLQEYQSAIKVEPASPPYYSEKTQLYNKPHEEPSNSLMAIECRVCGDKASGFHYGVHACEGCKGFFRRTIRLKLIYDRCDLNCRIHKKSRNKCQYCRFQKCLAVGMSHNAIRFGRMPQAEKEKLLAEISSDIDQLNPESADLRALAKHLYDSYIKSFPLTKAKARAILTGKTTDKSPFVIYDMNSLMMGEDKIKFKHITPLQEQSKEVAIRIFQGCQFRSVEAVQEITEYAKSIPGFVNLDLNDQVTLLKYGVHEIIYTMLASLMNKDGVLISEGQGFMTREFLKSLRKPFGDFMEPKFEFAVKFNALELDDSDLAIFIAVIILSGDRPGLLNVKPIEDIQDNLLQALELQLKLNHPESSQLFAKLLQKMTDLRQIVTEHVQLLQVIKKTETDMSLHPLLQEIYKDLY
Chain of Vitamin D3 receptor (Homo sapiens) (P11473 whole entry, looked up): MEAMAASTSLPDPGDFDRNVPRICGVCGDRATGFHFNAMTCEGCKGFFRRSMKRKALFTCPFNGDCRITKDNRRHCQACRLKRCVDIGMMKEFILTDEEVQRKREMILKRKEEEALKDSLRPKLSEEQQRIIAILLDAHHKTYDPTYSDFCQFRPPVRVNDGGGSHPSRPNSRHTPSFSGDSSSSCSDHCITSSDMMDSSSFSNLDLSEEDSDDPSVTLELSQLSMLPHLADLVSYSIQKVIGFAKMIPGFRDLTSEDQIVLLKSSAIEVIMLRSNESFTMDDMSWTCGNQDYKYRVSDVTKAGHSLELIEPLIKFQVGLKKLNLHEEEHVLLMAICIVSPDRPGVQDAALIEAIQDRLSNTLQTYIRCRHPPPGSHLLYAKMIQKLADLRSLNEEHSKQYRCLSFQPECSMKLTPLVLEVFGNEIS
Chain of Peroxisome proliferator-activated receptor alpha (Homo sapiens) (Q07869 whole entry, looked up, the tested form may be a part): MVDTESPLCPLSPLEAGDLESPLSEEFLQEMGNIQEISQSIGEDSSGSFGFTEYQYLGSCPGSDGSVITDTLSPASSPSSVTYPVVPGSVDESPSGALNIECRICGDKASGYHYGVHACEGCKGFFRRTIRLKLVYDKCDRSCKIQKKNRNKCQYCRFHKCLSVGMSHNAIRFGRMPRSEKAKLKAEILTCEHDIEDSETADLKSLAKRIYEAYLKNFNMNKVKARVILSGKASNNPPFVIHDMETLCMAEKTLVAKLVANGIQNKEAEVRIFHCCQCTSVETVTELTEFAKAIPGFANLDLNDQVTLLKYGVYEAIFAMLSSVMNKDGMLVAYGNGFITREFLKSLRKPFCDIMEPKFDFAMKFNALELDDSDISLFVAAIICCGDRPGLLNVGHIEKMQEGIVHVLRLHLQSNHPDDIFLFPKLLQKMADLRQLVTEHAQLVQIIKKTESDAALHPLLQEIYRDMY
Chain of Retinoic acid receptor RXR-alpha (Homo sapiens) (P19793 whole entry, looked up): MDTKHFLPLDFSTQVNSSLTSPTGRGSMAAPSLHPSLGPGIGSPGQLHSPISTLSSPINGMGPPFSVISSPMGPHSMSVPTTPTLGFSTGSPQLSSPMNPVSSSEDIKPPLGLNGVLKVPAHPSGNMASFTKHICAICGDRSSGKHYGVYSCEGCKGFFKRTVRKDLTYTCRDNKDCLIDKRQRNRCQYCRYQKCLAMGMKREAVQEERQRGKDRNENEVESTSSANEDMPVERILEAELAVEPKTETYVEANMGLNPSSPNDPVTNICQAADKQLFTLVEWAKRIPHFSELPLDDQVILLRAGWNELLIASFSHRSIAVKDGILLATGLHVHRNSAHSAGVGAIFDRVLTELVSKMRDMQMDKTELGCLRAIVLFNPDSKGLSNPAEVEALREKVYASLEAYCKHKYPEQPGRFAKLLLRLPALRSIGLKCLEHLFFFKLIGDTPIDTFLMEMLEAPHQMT
Chain of Nuclear receptor ROR-gamma (Homo sapiens) (P51449 whole entry, looked up): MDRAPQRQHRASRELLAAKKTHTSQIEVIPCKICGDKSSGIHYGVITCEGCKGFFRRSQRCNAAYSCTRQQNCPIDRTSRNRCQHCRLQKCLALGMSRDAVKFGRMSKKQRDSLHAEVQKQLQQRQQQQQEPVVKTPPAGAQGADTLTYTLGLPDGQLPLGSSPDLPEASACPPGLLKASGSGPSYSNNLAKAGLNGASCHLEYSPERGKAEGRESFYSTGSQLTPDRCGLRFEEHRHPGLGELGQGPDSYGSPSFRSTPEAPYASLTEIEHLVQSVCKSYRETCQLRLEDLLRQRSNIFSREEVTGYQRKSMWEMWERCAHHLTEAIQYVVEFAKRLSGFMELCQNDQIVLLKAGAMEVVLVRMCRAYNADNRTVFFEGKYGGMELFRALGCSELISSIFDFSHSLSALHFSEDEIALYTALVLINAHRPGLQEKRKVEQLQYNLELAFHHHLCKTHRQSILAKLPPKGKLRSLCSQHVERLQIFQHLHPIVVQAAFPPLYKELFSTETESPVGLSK
Chain of Tumor necrosis factor (Homo sapiens) (P01375 whole entry, looked up): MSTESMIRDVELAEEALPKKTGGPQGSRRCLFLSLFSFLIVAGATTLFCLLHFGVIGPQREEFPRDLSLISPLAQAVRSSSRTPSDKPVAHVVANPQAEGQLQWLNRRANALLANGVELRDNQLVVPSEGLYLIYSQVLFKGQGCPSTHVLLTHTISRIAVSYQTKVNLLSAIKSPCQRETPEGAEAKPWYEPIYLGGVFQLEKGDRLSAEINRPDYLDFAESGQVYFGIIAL
Chain of Voltage-gated inwardly rectifying potassium channel KCNH2 (Homo sapiens) (Q12809 whole entry, looked up): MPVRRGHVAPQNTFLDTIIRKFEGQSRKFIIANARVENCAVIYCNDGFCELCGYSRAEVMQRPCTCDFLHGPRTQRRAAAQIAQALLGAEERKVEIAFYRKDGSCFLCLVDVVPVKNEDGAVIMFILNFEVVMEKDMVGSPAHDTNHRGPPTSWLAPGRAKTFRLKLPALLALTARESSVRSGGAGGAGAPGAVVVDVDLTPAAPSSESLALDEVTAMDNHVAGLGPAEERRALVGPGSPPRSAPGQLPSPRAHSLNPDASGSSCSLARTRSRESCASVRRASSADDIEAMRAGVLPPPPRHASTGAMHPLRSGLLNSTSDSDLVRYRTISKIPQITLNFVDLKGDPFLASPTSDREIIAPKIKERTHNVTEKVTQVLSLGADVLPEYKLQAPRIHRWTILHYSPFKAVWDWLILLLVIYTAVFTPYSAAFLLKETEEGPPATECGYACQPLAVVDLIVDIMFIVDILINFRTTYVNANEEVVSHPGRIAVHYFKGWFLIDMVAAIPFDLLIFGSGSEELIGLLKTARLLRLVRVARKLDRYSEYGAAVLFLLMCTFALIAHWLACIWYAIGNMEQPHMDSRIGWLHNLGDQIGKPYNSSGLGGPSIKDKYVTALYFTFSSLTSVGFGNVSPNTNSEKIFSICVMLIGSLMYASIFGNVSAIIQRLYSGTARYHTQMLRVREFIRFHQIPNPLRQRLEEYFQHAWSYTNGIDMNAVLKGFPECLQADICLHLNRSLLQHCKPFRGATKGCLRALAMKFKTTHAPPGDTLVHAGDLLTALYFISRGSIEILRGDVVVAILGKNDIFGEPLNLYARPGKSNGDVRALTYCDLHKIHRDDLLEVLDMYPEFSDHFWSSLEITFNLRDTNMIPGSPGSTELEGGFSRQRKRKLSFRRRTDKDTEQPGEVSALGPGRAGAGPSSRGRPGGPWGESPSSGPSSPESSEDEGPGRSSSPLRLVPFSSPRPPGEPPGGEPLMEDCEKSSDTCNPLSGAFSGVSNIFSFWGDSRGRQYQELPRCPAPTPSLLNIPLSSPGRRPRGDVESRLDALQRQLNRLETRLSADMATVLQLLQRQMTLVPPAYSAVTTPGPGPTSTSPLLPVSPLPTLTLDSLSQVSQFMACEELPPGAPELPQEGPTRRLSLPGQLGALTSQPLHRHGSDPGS

NC(=S)Nc1ccccc1
-11.1% and -12.4% and -6.79%: max response [5]
-15.9% and -3.13% and -6.62%: max response [8]
inactive: outcome [1] | Potency [2] | outcome [3] | outcome [4] | Potency [6] | outcome [7] | activity change % (negative = inhibition) [9] -7.36% and -1.01% and 3.6% | Potency [10] | Potency [11] | activation [12] -0.0044% and -1.03% and -0.459% | Potency [13] | Potency [14] | outcome [15] | activation [16] 0.646% and -0.436% and 0.133% | max response [17] -6.31% and -5.47% and -0.622% | Potency [18] | outcome [19] | Potency [20] | max response [21] -3.66% and 8.32% and -3.85% | max response [22] -1.42% and -0.575% and -4.82% | Potency [23]
